In PubChem BioAssay (NCATS):
Values joined by “and” are separate entries in the source; they are usually repeats but may differ in a detail not shown here. Equal values may be shown once. Results filed as inconclusive are left out. Active and inactive are the calls of the source. Unless noted, calls come from the whole dose curve; as a rule, active = well fitted curve in the direction sought with a large enough effect; inconclusive = small, poorly fitted or top-dose-only effect, or another doubt; inactive = no such curve, though single readings can be large; an effect the other way counts as inactive or inconclusive.

Assays:
[1] = Cell Viability - BJ (AID 421; calls by dose curve;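 note: potency is the fitted concentration of half-maximal effect; cells exposed to compound for 40 hours at 37 °C before readout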); conditions: BJ fibroblast viability, qHTS
How it was run: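 Cytotoxicity as drop in intracellular ATP (CellTiter-Glo, 20 min RT) after 40 hr compound exposure of BJ fibroblasts at 37 °C. Titrations scaled between DMSO and 100 uM tamoxifen, Hill-fitted for AC50.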

[2] = Cell Viability - MRC5 (AID 434; calls by dose curve;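 note: potency is the fitted concentration of half-maximal effect; cells exposed to compound for 40 hours at 37 °C; potency reflects cytotoxicity seen as loss of intracellular ATP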); conditions: MRC5 lung fibroblast viability, qHTS
How it was run: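 ATP luminescence read-out (CellTiter-Glo, 20 min RT) after 40 hr, 37 °C compound exposure of 1500 MRC5 cells/well. Data normalized to DMSO (basal) and 100 uM tamoxifen (100% inhibition); AC50 from standard Hill equation.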

[3] = Cell Viability - SK-N-SH (AID 435; calls by dose curve;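 note: potency is the fitted concentration of half-maximal effect; compound exposure lasted 40 h at 37 °C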); conditions: SK-N-SH neuroblastoma cell viability qHTS
How it was run: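 CellTiter-Glo ATP luminescence, 20 min RT read; cells pre-plated 5 hr, compound 40 hr at 37 °C, 1500 cells/well, complete medium. Normalized DMSO = 0, 100 uM tamoxifen = 100% inhibition; Hill-fit AC50.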

[4] = target: Mitogen-activated protein kinase 10 (Mus musculus) (UniProt Q61831); assay: JNK3 AlphaScreen Assay (AID 530; active = well fitted curve in either direction with a large enough effect, not every such curve was filed as active;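 note: kinase came from lysate of stimulated human HepG2 cells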; note: potency is the fitted concentration of half-maximal effect;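 for activity change, negative = inhibition: signal reports phosphorylation of biotinylated GST-cJun 1-79 at Ser73 with 10 µM ATP; % is set by controls: 0 for no effect and ±100 for the full control effect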); conditions: JNK3 lysate, c-Jun phosphorylation; series mostly up to 57.1 µM
How it was run: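 Activity was read by AlphaScreen after JNK3-containing HepG2 lysate (cytokine pre-activated) phosphorylated biotinylated GST-cJun with 10 uM ATP at room temperature. Phospho-Ser73 cJun antibody with Protein-A acceptor beads provided detection.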

[5] = Cell Viability - SH-SY5Y (AID 544); conditions: SH-SY5Y neuroblastoma cell viability; viability change, negative = cytotoxic: at 92.2 µM (top of the series);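 note: cells exposed to compound for 40 hours; nearly all actives have a fitted effect of over 55% in size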; note: potency is the fitted concentration of half-maximal effect
How it was run: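 Cells were plated at 1500 per well and allowed 5 hr at 37 °C. Compounds were added across a concentration range and incubated 40 hr at 37 °C. CellTiter-Glo was added for 20 min at room temperature before luminescence reading.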

[6] = Cell Viability - Renal Proximal Tubule (AID 545); conditions: renal proximal tubule cells viability, primary cells of rat origin; activity change, negative = cytotoxicity: at 91.7 µM (top of the series);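 note: cells exposed to compound for 40 hours; nearly all actives have a fitted effect of over 40% in size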; note: potency is the fitted concentration of half-maximal effect
How it was run: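 Rat kidney proximal tubule cells, freshly isolated; 1000 cells/well, 5 hr settle, compound 40 hr 37 °C. CellTiter-Glo 20 min RT, luminescence read. AC50 by standard Hill fit.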

[7] = Cellular Toxicity (caspase-3) HepG2 (AID 654); conditions: HepG2 caspase-3 activation, luminescence; series mostly up to 92.2 µM; note: potency is the fitted concentration of half-maximal effect;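 for caspase-3 activation: cells exposed to compound for 16 hours before reading; 0% = DMSO alone and 100% = caspase signal from 100 µM tamoxifen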
How it was run: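 Caspase 3/7 activation in HepG2 is measured as rising luminescence after a 16 hr treatment at 37 °C. Values are scaled between DMSO basal and 100 uM tamoxifen, and AC50 is fitted with the Hill equation.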

[8] = Cellular Toxicity (caspase-3) Mesangial (AID 660); conditions: mesangial cells, normalized: DMSO 0%, 100 µM tamoxifen 100%; at 91.7 µM (top of the series);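 note: combined caspase 3 and 7 activity read by Caspase-Glo luminescence; cells exposed to compound for 16 h before the caspase read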
How it was run: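 Seed cells derived from normal human renal glomeruli, incubate 5 h, add compounds across concentrations and incubate 16 h at 37 °C. Caspase 3/7 activation is then quantified by luciferase light, with AC50 derived by Hill modeling.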

[9] = Cellular Toxicity (caspase-3) N2a (AID 665); conditions: N2a cells, luminescence; Potency: caspase-3 activation; series mostly up to 92.2 µM;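 note: compound exposure lasted 16 h at 37 °C before readout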
How it was run: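 Caspase-3/7 activation, measured as increased luminescence from aminoluciferin release, is quantified in mouse N2a cells exposed to compounds for 16 h. Values are normalized to DMSO and 10 uM staurosporine, with AC50 derived by Hill modelling.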

[10] = Cellular Toxicity (caspase-3) Renal Proximal Tubule (AID 667); conditions: renal proximal tubule cells, primary cells freshly taken from rat, solvent-only wells 0%, staurosporine 100%; series mostly up to 91.7 µM;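 note: cells exposed to compound for 16 hours at 37 °C before detection; 0% = DMSO basal and 100% = 10 µM staurosporine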
How it was run: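 Luminescent caspase 3/7 signal from peptide-aminoluciferin cleavage measures apoptosis in freshly isolated rat kidney proximal tubule cells after 16 h compound exposure. Concentration-response data are normalized to DMSO and 10 uM staurosporine, and AC50 values come from Hill equation fits.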

[11] = target: Peroxisome proliferator-activated receptor alpha (Homo sapiens) (UniProt Q07869); assay: qHTS assay for small molecule agonists of the peroxisome proliferator-activated receptor alpha (PPARalpha) signaling pathway (AID 651778); conditions: PathHunter PPARalpha complementation, chemiluminescence, 6 h; max response: hits give high values; note: % of control where 0% means no effect
How it was run: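 Enzyme-fragment complementation assay in which ligand-bound PPARalpha translocates and forms an active enzyme that generates chemiluminescence. Cells were plated overnight, exposed to compound for 6 hr at 37 C, and then given detection reagent for 60 min at room temperature.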

[12] = Cellular Toxicity (caspase-3) HUV-EC-C (AID 656); conditions: HUV-EC-C cells, caspase-3 activation (apoptosis); series mostly up to 92.2 µM
How it was run: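 Luminescent caspase-3/7 activation (aminoluciferin substrate cleavage) in HUV-EC-C cells after 16 hr compound exposure, 37°C. Signal normalized to DMSO basal and 100 uM tamoxifen as 100%; AC50 from concentration-response fitted with the Hill equation.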

[13] = target: Cytochrome P450 3A4 (Homo sapiens) (UniProt P08684); assay: qHTS Assay for Inhibitors and Substrates of Cytochrome P450 3A4 (AID 884); conditions: recombinant CYP3A4, Luciferin-PPXE luminescence; series mostly up to 57.1 µM; note: nearly all actives have a fitted effect of over 50% in size; note: potency is the fitted concentration of half-maximal effect; for activity change, negative = inhibition: % is set by controls: 0 for no effect and ±100 for the full control effect
How it was run: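 Luminescent readout of luciferin produced by CYP3A4 (20 nM) dealkylation of Luciferin-PPXE, 25 uM (its KM). NADPH-driven reaction ran 60 min at RT after 10 min compound preincubation; data scaled to 57 uM ketoconazole as 100% inhibition.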

[14] = NFAT Signaling Pathway (AID 444; active = well fitted curve in either direction with a large enough effect, not every such curve was filed as active;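 note: carbachol stimulus at about its EC50 of 1 µM final; % is set by controls: 0 for no effect and ±100 for the full control effect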); conditions: Jurkat NFAT-bla M1, carbachol, beta-lactamase ratio, 5 h; at 17.2 µM (top of the series) unless noted
How it was run: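 Jurkat cells with NFAT-driven β-lactamase reporter and co-expressed M1 receptor, stimulated with carbachol (final 1 uM, ~EC50), compound titration, 5 h at 37 °C. CCF4 loaded 1 h at RT; 460/530 nm ratio gave %activity and AC50.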

[15] = Stat Signaling Pathway (AID 446; active = well fitted curve in either direction with a large enough effect, not every such curve was filed as active;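 note: ME-180 cervical cancer cells given 40 pM IL-6 alongside compound; SIE-controlled beta-lactamase reporter measured as 460/530 nm FRET emission ratio; % is set by controls: 0 for no effect and ±100 for the full control effect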); conditions: ME-180 (cervical carcinoma) SIE beta-lactamase reporter, IL-6 stimulated, 5 h; at 17.2 µM (top of the series) unless noted
How it was run: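 FRET read-out (405 nm excitation, 460/530 nm emission) of a beta-lactamase reporter under a STAT-inducible element in ME-180 cervical carcinoma cells. Cells with compound receive 40 pM IL-6 for 5 h. Values are normalised to AC90 stimulation and AC90 JAK-inhibitor controls.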

[16] = target: Glucocorticoid receptor (Homo sapiens) (UniProt P04150); assay: GR-GFP Redistribution (AID 450;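 active = compounds whose dose series gives a full or clear partial fitted curve of increased nuclear translocation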; note: potency is the fitted concentration of half-maximal effect); conditions: U2OS GR-GFP nuclear translocation, laser cytometry, 2 h; series mostly up to 20.6 µM
[17] = qHTS assay for cell viability of HEK293 cells (AID 743288); conditions: ATP luminescence (CellTiter-Glo), 18 h; max response: hits give low values; note: % is set by controls: 0 for no effect and ±100 for the full control effect; nearly all actives have a fitted effect of over 50% in size
How it was run: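 ATP luminescence (CellTiter-Glo) reports metabolically competent cell number after parental HEK293 cells, 2,000/well, were treated with DMSO-dissolved compounds for 18 h at 37 C; reagent incubation 30 min, room temperature.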

[18] = target: Cytochrome P450 3A4 (Homo sapiens) (UniProt P08684); assay: qHTS Assay for Activators of Cytochrome P450 3A4 (AID 885); conditions: recombinant CYP3A4, Luciferin-PPXE luminescence, 60 min; series mostly up to 57.1 µM; note: nearly all actives have a fitted effect of over 65% in size
How it was run: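 Luminescent readout of luciferin formed from 25 uM Luciferin-PPXE (KM level) by 20 nM CYP3A4 in 200 mM KPO4, with 60 min NADPH-driven reaction at room temperature after 10 min compound exposure. Ketoconazole (57 uM) defined 100% inhibition.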

Glucocorticoid receptor (Homo sapiens), sequence (P04150 whole entry, looked up): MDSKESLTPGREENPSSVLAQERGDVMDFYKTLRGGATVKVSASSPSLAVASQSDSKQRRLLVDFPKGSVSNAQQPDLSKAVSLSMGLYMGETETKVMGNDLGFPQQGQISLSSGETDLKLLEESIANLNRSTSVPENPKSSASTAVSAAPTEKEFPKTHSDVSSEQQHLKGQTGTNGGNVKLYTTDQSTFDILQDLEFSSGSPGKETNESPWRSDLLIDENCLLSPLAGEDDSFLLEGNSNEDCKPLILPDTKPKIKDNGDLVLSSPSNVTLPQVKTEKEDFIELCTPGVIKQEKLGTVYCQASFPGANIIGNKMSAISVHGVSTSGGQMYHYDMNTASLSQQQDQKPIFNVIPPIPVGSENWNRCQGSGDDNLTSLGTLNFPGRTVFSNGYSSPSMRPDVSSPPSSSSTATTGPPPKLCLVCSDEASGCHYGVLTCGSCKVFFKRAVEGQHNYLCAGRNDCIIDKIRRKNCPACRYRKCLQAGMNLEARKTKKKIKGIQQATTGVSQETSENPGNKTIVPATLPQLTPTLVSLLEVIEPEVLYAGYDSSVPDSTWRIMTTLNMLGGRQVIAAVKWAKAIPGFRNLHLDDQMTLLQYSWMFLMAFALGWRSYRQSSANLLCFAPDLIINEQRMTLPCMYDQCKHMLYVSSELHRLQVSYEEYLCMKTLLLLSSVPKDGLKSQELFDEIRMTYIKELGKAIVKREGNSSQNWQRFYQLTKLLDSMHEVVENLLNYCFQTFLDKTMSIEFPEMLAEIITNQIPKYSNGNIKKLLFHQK
Cytochrome P450 3A4 (Homo sapiens), sequence (P08684 whole entry, looked up): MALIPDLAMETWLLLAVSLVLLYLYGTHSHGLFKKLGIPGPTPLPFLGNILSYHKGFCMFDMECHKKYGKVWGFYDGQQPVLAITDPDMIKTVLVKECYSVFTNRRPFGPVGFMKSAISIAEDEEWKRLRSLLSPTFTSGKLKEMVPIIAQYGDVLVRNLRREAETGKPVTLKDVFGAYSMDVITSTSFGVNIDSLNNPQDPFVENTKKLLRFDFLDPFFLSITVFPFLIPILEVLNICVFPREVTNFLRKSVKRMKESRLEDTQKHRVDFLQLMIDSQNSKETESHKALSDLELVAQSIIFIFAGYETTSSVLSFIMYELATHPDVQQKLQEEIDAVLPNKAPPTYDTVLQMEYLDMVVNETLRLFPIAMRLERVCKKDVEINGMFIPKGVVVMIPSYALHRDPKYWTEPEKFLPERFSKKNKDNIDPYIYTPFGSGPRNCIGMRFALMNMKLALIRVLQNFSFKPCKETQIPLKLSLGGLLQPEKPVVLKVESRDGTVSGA
Peroxisome proliferator-activated receptor alpha (Homo sapiens), sequence (Q07869 whole entry, looked up, the tested form may be a part): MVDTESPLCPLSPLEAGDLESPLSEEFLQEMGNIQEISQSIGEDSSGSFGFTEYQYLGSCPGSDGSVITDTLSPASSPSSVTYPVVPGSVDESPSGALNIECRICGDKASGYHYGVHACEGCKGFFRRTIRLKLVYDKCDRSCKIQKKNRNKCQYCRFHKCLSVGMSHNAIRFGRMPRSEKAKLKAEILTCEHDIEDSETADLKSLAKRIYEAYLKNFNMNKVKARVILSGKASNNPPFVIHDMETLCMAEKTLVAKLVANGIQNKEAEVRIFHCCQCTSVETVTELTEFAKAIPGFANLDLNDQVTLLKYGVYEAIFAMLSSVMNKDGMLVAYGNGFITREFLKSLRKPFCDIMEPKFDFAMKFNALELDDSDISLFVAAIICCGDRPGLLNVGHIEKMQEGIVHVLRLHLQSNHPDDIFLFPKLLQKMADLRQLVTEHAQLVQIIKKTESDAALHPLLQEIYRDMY

CC/C(=C(\c1ccccc1)c1ccc(OCCN(C)C)cc1)c1ccc(O)cc1
inactive: Potency [4] | caspase-3 activation [8] -2.42% | Potency [9] | outcome [10] | max response [11] -3.76%
active: Potency [1] 45.1 µM | Potency [2] 43.3 µM | Potency [3] 34.3 µM | Potency [5] 31.6 µM | activity change, negative = cytotoxicity [6] -109% | Potency [7] 50.1 µM

C/C=C1\C(=O)C[C@H]2[C@@H]3CCC4=CC(=O)CC[C@]4(C)[C@H]3CC[C@]12C
active: viability change, negative = cytotoxic [5] -80.2%
inactive: Potency [1] > 92 µM | Potency [2] > 92 µM | Potency [4] | Potency [7] | Potency [12] | caspase-3 activation [8] 1.02% | Potency [9] | outcome [10] | Potency [13] | max response [11] -3.35%

Cc1ccc(C(=O)CSC2=C(C#N)C(c3ccco3)C3=C(CCCC3=O)N2)cc1 (stereo not drawn)
inactive: activity change, negative = inhibition [14] -8.28% | activity, negative = inhibition [15] -22.5% | Potency [16] > 20.6 µM

O=C(CSc1nc2ccccc2s1)Nn1cnnc1
inactive: activity change, negative = inhibition [14] 2.13% | activity, negative = inhibition [15] 5.58% | Potency [16] > 20.6 µM

O=C(OCC(COC(=O)c1ccccc1)(COC(=O)c1ccccc1)COC(=O)c1ccccc1)c1ccccc1
inactive: Potency [1] > 92 µM | Potency [2] > 92 µM | Potency [3] > 92 µM | Potency [4] | Potency [5] | Potency [6] | Potency [7] | Potency [12] | caspase-3 activation [8] -0.308% | Potency [9] | outcome [10] | Potency [13] | max response [11] -8.1% | max response [17] -3%

c1ccc2c(c1)ccc1cc3c(ccc4ccccc43)cc12
inactive: Potency [1] > 92 µM | Potency [2] > 92 µM | Potency [3] > 92 µM | Potency [5] | Potency [6] | Potency [7] | Potency [12] | caspase-3 activation [8] 0.415% | Potency [9] | outcome [10] | Potency [13] | max response [11] -1.24% | max response [17] -4.73%

Nc1nnc(Cc2ccc(Cl)c(Cl)c2)s1
inactive: activity change, negative = inhibition [14] 2.08% | activity, negative = inhibition [15] 4.97% | Potency [16] > 20.6 µM

CN(C)c1ccc(C2(c3ccc(N(C)C)cc3)OC(=O)c3cc(N(C)C)ccc32)cc1
inactive: Potency [1] > 92 µM | Potency [2] > 92 µM | Potency [3] > 92 µM | Potency [5] | Potency [6] | Potency [7] | Potency [12] | caspase-3 activation [8] 0.256% | Potency [9] | outcome [10] | Potency [18] | max response [11] -2.57% | max response [17] -3.92%

C=CCc1cccc(/C=N/n2cnnc2)c1O
inactive: activity change, negative = inhibition [14] -2.18% | activity, negative = inhibition [15] 7.8% | Potency [16] > 20.6 µM

CO[C@H]1/C=C/O[C@@]2(C)Oc3c(C)c(O)c4c(O)c(c5c(c4c3C2=O)NC2(CCN(CC(C)C)CC2)N=5)=NC(=O)/C(C)=C\C=C\[C@H](C)[C@H](O)[C@@H](C)[C@@H](O)[C@@H](C)[C@H](OC(C)=O)[C@@H]1C
inactive: Potency [1] > 92 µM | Potency [2] > 92 µM | Potency [3] > 92 µM | Potency [7] | Potency [12] | caspase-3 activation [8] 0.833% | Potency [9] | outcome [10] | Potency [18] | max response [11] -2.63% | max response [17] -15.3%

c1cc(OCC2CO2)cc(OCC2CO2)c1 (stereo not drawn)
active: Potency [1] 27.4 µM | Potency [2] 34.7 µM | Potency [3] 9.23 µM | Potency [5] 0.251 µM | Potency [6] 31.6 µM
inactive: Potency [7] | Potency [9] | outcome [10] | max response [11] -3.13% and -3.49% | max response [17] -14.2%

Oc1ccc2cc(SSc3ccc4cc(O)ccc4c3)ccc2c1
inactive: Potency [7] | Potency [12] | caspase-3 activation [8] -1.21% | Potency [9] | outcome [10] | Potency [18] | max response [11] -7.41% | max response [17] -14.6%
active: Potency [1] 49.1 µM | Potency [2] 38.3 µM | Potency [3] 42.5 µM | viability change, negative = cytotoxic [5] -101% | activity change, negative = cytotoxicity [6] -82.8% | Potency [13] 15.8 µM

Cc1ccc(S(=O)(=O)Oc2ccc(N=Nc3ccc(-c4ccc(N=Nc5c(O)ccc6cc(S(=O)(=O)O)cc(S(=O)(=O)O)c56)c(C)c4)cc3C)cc2)cc1
active: Potency [4] 0.2 µM | Potency [6] 31.6 µM
inactive: Potency [2] > 92 µM | Potency [7] | Potency [12] | caspase-3 activation [8] -0.709% | Potency [9] | outcome [10] | max response [11] -11.2%
